# Measurements: PubChem BioAssay AID1051 (The Scripps Research Institute Molecular Screening Center, 2008)
# Among all 99,000 compounds or so, about 340 (0.34%) were called active. Cut-off read from the data, not from the text of the source: active = TR-FRET ratio above about 2300; inactive = the rest. What follows is part of a selection rich in actives, with near analogues and random picks from the rest.
# Experiment: signal artefacts in PPARgamma/SRC-1 readout – biochemical, TR-FRET emission ratio, artefact control for PPARgamma SRC-1 recruitment agonists, primary screen (AID 1051)
# Conditions: TR-FRET detection artefact counter-screen, at 8 µM, hits give high values
row,SMILES,TR-FRET ratio
1,COc1cccc(NC(=O)c2ccc(S(=O)(=O)N(C)C)cc2)c1,1680 (inactive)
2,COc1cccc(-n2nc(C(=O)N3CCN(Cc4ccccc4)CC3)c3ccccc3c2=O)c1,1300 (inactive)
3,O=C(Nc1ccccc1)N1CCN(C(=O)Nc2ccccc2)CC1,1700 (inactive)
4,Cc1ccccc1CC1(CO)CCCN(Cc2ccc3c(c2)OCCO3)C1 (centres undefined),1710 (inactive)
5,CCC(=O)N1c2ccccc2NC2=C(C(=O)CCC2)C1c1ccco1 (centres undefined),1690 (inactive)
6,CCNc1ccc(C(=O)OCC(=O)N2c3ccccc3NC(=O)C2(C)C)cc1[N+](=O)[O-],1810 (inactive)
7,S=C(Cc1ccc(Cl)cc1)N1CCOCC1,2050 (inactive)
8,O=C(CO/N=C/c1ccc(OC(F)F)cc1)NCc1ccc(F)cc1,1970 (inactive)
9,Cc1ccc(CN2CCN(/N=C/c3cccnc3)CC2)c(C)c1,1720 (inactive)
10,COc1cc(NC(=O)COC(=O)CSc2ccc3ccccc3c2)c(C)cc1[N+](=O)[O-],1730 (inactive)
11,Cc1nc2ccccc2n1CC(=O)N/N=C/c1cccnc1,1750 (inactive)
12,COc1cccc(NC(=S)NCc2ccccn2)c1,1990 (inactive)
13,Clc1cccc(-c2nc(NCC3CCCO3)c3ccccc3n2)c1 (centres undefined),1630 (inactive)
14,CCSC1=NCCN1C(=O)c1ccc(S(=O)(=O)N(CC)CC)cc1,1800 (inactive)
15,COC(=O)c1ccc(CN2CCN(CCCc3ccccc3)C(CCO)C2)cc1 (centres undefined),1770 (inactive)
16,CCN(CC)Cc1nc2sc(C)c(C)c2c(=O)[nH]1,1970 (inactive)
17,CCOc1ccc(/C=N/NC(=O)C(C)Sc2ccccn2)cc1OCC (centres undefined),1650 (inactive)
18,COc1ccc(NC(=O)COC(=O)c2ccncc2)c(OC)c1,1980 (inactive)
19,C/C(=N/O)c1ccc(N2C(=O)C3C4C=CC(C3C2=O)C2C3C(=O)N(c5ccc(/C(C)=N/O)cc5)C(=O)C3C42)cc1 (centres undefined),1760 (inactive)
20,CCn1c(=O)cc(SCC(=O)NCCC2=CCCCC2)c2ccccc21,2120 (inactive)
21,CCN(CC)C(=O)Cn1cc(S(=O)(=O)CC(=O)NCc2ccc3c(c2)OCO3)c2ccccc21,1870 (inactive)
22,COc1ccc(/C=N/NC(=O)Cn2cc(C(F)(F)F)ccc2=O)cc1,1880 (inactive)
23,CSc1ccc(/C=N/N2CCN(Cc3ccccc3Cl)CC2)cc1,1700 (inactive)
24,C/C(N)=C(/C#N)C(=O)COC(=O)c1cc(-c2ccccc2)nc2ccc(Br)cc12,1910 (inactive)
25,Cc1cccc(OCc2ccc(C(=O)Nc3ccc(F)cc3)cc2)c1,1720 (inactive)

row,SMILES,TR-FRET ratio
1,CCOCCCNC(=S)N1CCC(NC(=O)C2CCCCC2)CC1,1730 (inactive)
2,COc1ccc(CCC(=O)OCC(=O)Nc2ccc(C)c(S(=O)(=O)N(C)C)c2)cc1,1760 (inactive)
3,O=c1c2ccccc2c(-c2ccccc2)nn1Cc1ccccc1,1740 (inactive)
4,C=CCn1c(=NC(=O)c2cccs2)sc2cc(NC(C)=O)ccc21,2340 (active)
5,CCc1ccccc1N1C(=O)C2C3CC(=O)C(c4ccccc43)C2C1=O (centres undefined),1650 (inactive)
6,CC(C)N(C(=O)Cn1cc(SCC(=O)N2CCCC2)c2ccccc21)C(C)C,1650 (inactive)
7,Cc1cc(NC(=O)COC(=O)c2ccc(F)c(S(=O)(=O)N3CCOCC3)c2)no1,1740 (inactive)
8,O=[N+]([O-])c1cc(S(=O)(=O)N2CCCC2)ccc1NN=C1CCCC1,1910 (inactive)
9,COc1ccc(S(=O)(=O)N2CCCCCC2)cc1C(=O)OCC(=O)Nc1cc(C)on1,2360 (active)
10,O=C(NNC1=C(C(=O)C(F)(F)F)CCC1)c1ccncc1,1980 (inactive)
11,Cc1nc(N)c(Br)c(C)c1Br,1890 (inactive)
12,COc1ccc(C/C(C)=N/NC(=O)c2ccncc2)cc1,1920 (inactive)
13,O=C(COC(=O)c1cc(S(=O)(=O)N2CCCCC2)ccc1Cl)NCc1ccco1,1930 (inactive)
14,CSc1nc2ccccc2c(=O)n1Cc1ccc(F)cc1,1720 (inactive)
15,O=C(C1CC1)N1N=C2CCCCC2C1(O)C(F)(F)F (centres undefined),1750 (inactive)
16,CC(=O)c1cccc(CN2CCC(CO)(Cc3ccccc3)CC2)c1,1590 (inactive)
17,CC(C)CC(CC(C)C)=NNC(=O)c1ccc(CSc2nncn2C)cc1,1890 (inactive)
18,CNc1nccc(-c2ccc(Cl)cc2)c1C#N,1880 (inactive)
19,S=c1[nH]nc(COc2ccccc2)n1-c1ccccc1,1980 (inactive)
20,CN(C)c1ccc(N/C=C/C(=O)C(F)(F)F)cc1,2320 (active)
21,COc1ccc(NC(=S)N2CCCC(CO)C2)c(OC)c1 (centres undefined),1690 (inactive)
22,CC(OC(=O)CNS(=O)(=O)/C=C/c1ccccc1)C(=O)Nc1ccc(S(=O)(=O)N2CCCC2)cc1 (centres undefined),1670 (inactive)
23,Cc1ccc2nc(-c3cccc(Br)c3)cc(C(=O)Nn3cnnc3)c2c1,1660 (inactive)
24,O=C(NCc1cccs1)c1cc(-c2ccccn2)nc2ccc(Br)cc12,2520 (active)
25,CC(OC(=O)c1ccc2ccccc2n1)C(=O)c1ccccc1 (centres undefined),1760 (inactive)

row,SMILES,TR-FRET ratio
1,N#Cc1ccc(C(=O)Nc2nc(-c3cccs3)c(C(=O)C(F)(F)F)s2)cc1,2000 (inactive)
2,Cc1ccc(S(=O)(=O)NCCC(=O)Nc2ccc(C)c(Cl)c2)cc1C,1870 (inactive)
3,CCOC(=O)c1c(C)[nH]c(=S)c(C#N)c1-c1ccccc1,1630 (inactive)
4,CN(C)C(=O)N1CCNCC1,1920 (inactive)
5,CCOC(=O)CCCNC(=O)COC(=O)/C=C/c1ccc2c(c1)OCO2,1620 (inactive)
6,CNc1[nH]ncc1[N+](=O)[O-],1620 (inactive)
7,O=C(OCC(=O)N1CCOCC1)c1ccc(N2CCOCC2)c([N+](=O)[O-])c1,2030 (inactive)
8,COCC(C)NC(=O)CSc1nc2nn(-c3ccccc3)c(=O)c-2c2n1CCCCC2 (centres undefined),1600 (inactive)
9,CSc1nc2c(c(=O)[nH]1)C(c1cccc(Cl)c1Cl)CC(=O)N2 (centres undefined),1770 (inactive)
10,CCc1[nH]nc(C(=O)N2CCCC(CNS(=O)(=O)c3cccs3)C2)c1C (centres undefined),1580 (inactive)
11,O=C(O)Cc1sc(-c2ccc(C(=O)O)cc2)nc1-c1ccccc1,1940 (inactive)
12,CN(C(=O)CSc1nncc2ccccc12)C1CCCCC1,1810 (inactive)
13,Cc1cccc(NC(=O)c2ccc3ccccc3n2)n1,2320 (active)
14,N#Cc1c(-c2ccc(Cl)cc2)c2c([nH]c1=S)CCCC2,2380 (active)
15,CS(=O)(=O)N(CC(=O)NC1CCCC1)Cc1ccc(F)cc1,1700 (inactive)
16,O=C(N/N=C/c1ccc([N+](=O)[O-])o1)c1cccc(S(=O)(=O)N2CCOCC2)c1,2000 (inactive)
17,O=C(CCC1CCCN(C(=O)Cc2ccc(F)cc2)C1)N1CCN(c2ccccn2)CC1 (centres undefined),1640 (inactive)
18,Cc1nn(C)c(C)c1S(=O)(=O)N1CCC(CO)(Cc2ccc(Cl)cc2)CC1,1980 (inactive)
19,Cn1c(N)c(C(=O)COC(=O)c2ccccc2NCc2ccco2)c(=O)n(C)c1=O,1870 (inactive)
20,Cc1ccc(OC(=O)CCC(=O)Nc2ccc(Br)cc2)cc1,1980 (inactive)
21,CCCC(=O)OCC(=O)Nc1cc(Cl)ccc1[N+](=O)[O-],1580 (inactive)
22,CCN(C(=O)COc1cccnc1[N+](=O)[O-])C1CCS(=O)(=O)C1 (centres undefined),1750 (inactive)
23,Cc1ccccc1CN(c1ccc(C(=O)NCC2CCCO2)cc1)S(C)(=O)=O (centres undefined),1760 (inactive)
24,Cn1cc(CCC(=O)N2CCCC(C(=O)c3ccc(C(C)(C)C)cc3)C2)cn1 (centres undefined),2020 (inactive)
25,O=C(CCN1C(=O)c2ccccc2C1=O)NNC(=O)c1ccc(Cl)cc1Cl,2130 (inactive)

row,SMILES,TR-FRET ratio
1,CC(NC(=O)CCC(=O)N1CCN(S(=O)(=O)c2ccc(Cl)cc2)CC1)c1ccccc1 (centres undefined),2170 (inactive)
2,C=CCO/N=C/C1=C(O)C(C(=O)OC)C(C)(C)CC1=O (centres undefined),1870 (inactive)
3,O=C(/C=C\c1ccc2c(c1)OCO2)NC1(C(=O)Nc2ccc3c(c2)OCCO3)CCCCC1,1600 (inactive)
4,COc1ccccc1-c1nnc(NC(=O)c2cccc(N3C(=O)CCC3=O)c2)o1,1920 (inactive)
5,Cc1nc(N2CCC(C)CC2)c2c(C)c(C(=O)Nc3cc(F)ccc3C)sc2n1,2400 (active)
6,CCOc1ccc(CCNC(=O)CSc2cc(=O)n(C)c3ccc(Cl)cc23)cc1OCC,2230 (inactive)
7,Cc1nc2ccc(NC(=S)N3CCC(C)CC3)cc2nc1C,1940 (inactive)
8,Cc1cccc(NC(=O)c2sc(-c3ccccc3)nc2-c2ccc([N+](=O)[O-])cc2)c1,1770 (inactive)
9,O=C(CSc1cccc[n+]1[O-])NCCCc1ccccc1,1620 (inactive)
10,CC(=O)Nc1ccc(S(=O)(=O)Nc2ccc(-c3ccc4nnc(C)n4n3)cc2)cc1,1930 (inactive)
11,CCc1cccc(C)c1NC(=O)COC(=O)Cc1ccsc1,1600 (inactive)
12,O=C(Nc1ccc(N2CCN(C(=O)c3cccs3)CC2)cc1)c1cccnc1Cl,1580 (inactive)
13,CCOc1cnc(-c2c(-c3ccccc3Cl)noc2C)o1,1830 (inactive)
14,Cc1nc(N2CCN(c3ccccn3)CC2)c2c(C)c(C(=O)Nc3ccc(F)cc3)sc2n1,1920 (inactive)
15,O=C(O)Cc1ccc(-c2ccccc2)cc1,1790 (inactive)
16,COc1ccc(/C=C(\C#N)C(=O)ONC2=NCCCCC2)cc1,1820 (inactive)
17,C/C(CC(=O)Nc1cccc(F)c1)=N\NC(=O)C(=O)NC1CCCCC1,1840 (inactive)
18,CN(NC(=O)C1CC(=O)N(c2ccccc2)C1)C1=NS(=O)(=O)c2ccccc21 (centres undefined),1810 (inactive)
19,CCN(CC)P(=O)(Nc1ccc(SC(F)F)cc1)c1ccc(N(C)C)cc1NC(=O)c1ccco1 (centres undefined),1800 (inactive)
20,CCOC(=O)Cc1csc(NC(=O)COc2ccc3c(C)cc(=O)oc3c2)n1,2450 (active)
21,CC(=O)N/N=C(\C)c1ccc(Br)cc1Br,1740 (inactive)
22,CCn1c(COc2ccccc2)nnc1SCC(=O)NCc1ccco1,1770 (inactive)
23,Cc1noc(C)c1COc1cccc(C(=O)Nc2cccnc2)c1,1740 (inactive)
24,Cc1ccc(NC(=S)N(CCN2CCCCC2)Cc2ccco2)cc1C,1560 (inactive)
